Assay results as given in the supplement of paper PMC10849652.
The full data set covers some 7,900 targets. This sample favours those with a hit. About 0.6% of all pairs of compound and target were hits. Values without a mark were called inactive.

Assays:
Assay in all cases: log2 fold change, soluble protein after heating vs DMSO (PISA); higher = thermal stabilisation; K562 cells, 10 uM, 30 min; active = over 0.2 and 3.5 SD of the protein, either way, in both replicates (recomputed)
bafetinib = compound: Cc1ccc(NC(=O)c2ccc(CN3CC[C@H](N(C)C)C3)c(C(F)(F)F)c2)cc1Nc1nccc(-c2cncnc2)n1 [bafetinib]
Outline: (§1)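 K562 cells at 2×10^6 cells/mL were treated for 30 min with 10 μM compound, and aliquots were heated for 3 min over 48°C-58°C before pooling. Extraction used PBS with 0.5% NP-40 at 4°C, and soluble protein was the supernatant after 21,000xg for 90 min, measured by TMTpro 16plex LC-MS/MS with channel sums equalised. Thermal stability values, relative to control samples and from duplicates, are log2 fold changes.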

[1] = compound: Cc1cccc(CC(=O)N2CCc3c2ccc(-c2cn(C)c4ncnc(N)c24)c3F)n1
Outline: as §1

nilotinib = compound: Cc1cn(-c2cc(NC(=O)c3ccc(C)c(Nc4nccc(-c5cccnc5)n4)c3)cc(C(F)(F)F)c2)cn1 [nilotinib]
Outline: as §1

[2] = compound: Cc1nc(Nc2n[nH]c3c2CN(C(=O)N[C@H](CN(C)C)c2ccccc2)C3(C)C)c2sccc2n1
Outline: as §1

dasatinib = compound: Cc1nc(Nc2ncc(C(=O)Nc3c(C)cccc3Cl)s2)cc(N2CCN(CCO)CC2)n1 [dasatinib]
Outline: as §1

[3] = compound: Cc1ncc(-c2ccnc(Nc3ccc(S(C)(=O)=O)cc3)n2)n1C(C)C
Outline: as §1

[4] = compound: Cn1cc(-c2ccc3c(c2)CCN3C(=O)Cc2cccc(C(F)(F)F)c2)c2c(N)ncnc21
Outline: as §1

[5] = compound: Cn1cc(-c2ccc3nnc(C(F)(F)c4ccc5ncccc5c4)n3n2)cn1
Outline: as §1

tipifarnib = compound: Cn1cncc1[C@@](N)(c1ccc(Cl)cc1)c1ccc2c(c1)c(-c1cccc(Cl)c1)cc(=O)n2C [tipifarnib]
Outline: as §1

mubritinib = compound: FC(F)(F)c1ccc(/C=C/c2nc(COc3ccc(CCCCn4ccnn4)cc3)co2)cc1 [mubritinib]
Outline: as §1

[6] = compound: NC(=O)Nc1cc(-c2cccc(F)c2)sc1C(=O)N[C@H]1CCCNC1
Outline: as §1

[7] = compound: NC(=O)c1cnc(N[C@@H]2CCCC[C@@H]2N)nc1Nc1cccc(-n2nccn2)c1
Outline: as §1

[8] = compound: NC1(c2ccc(-c3nc4ccn5c(=O)[nH]nc5c4cc3-c3ccccc3)cc2)CCC1
Outline: as §1

[9] = compound: NCC(=O)Nc1ccc(-n2nc(C(F)(F)F)cc2-c2ccc3c(ccc4ccccc43)c2)cc1
Outline: as §1

entinostat = compound: Nc1ccccc1NC(=O)c1ccc(CNC(=O)OCc2cccnc2)cc1 [entinostat]
Outline: as §1

vorinostat = compound: O=C(CCCCCCC(=O)Nc1ccccc1)NO [vorinostat]
Outline: as §1

citarinostat = compound: O=C(CCCCCCNC(=O)c1cnc(N(c2ccccc2)c2ccccc2Cl)nc1)NO [citarinostat]
Outline: as §1

silmitasertib = compound: O=C(O)c1ccc2c(c1)nc(Nc1cccc(Cl)c1)c1ccncc12 [silmitasertib]
Outline: as §1

[10] = compound: O=C1NC(=O)C(c2cnc3ccccn23)=C1c1cn2c3c(cc(F)cc13)CN(C(=O)N1CCCCC1)CC2
Outline: as §1

[11] = compound: c1cc(OCCN2CCCCC2)cc(-c2n[nH]c3ccc(-c4nnc[nH]4)cc23)c1
Outline: as §1

UniProt P35244, sequence (P35244 whole entry, looked up): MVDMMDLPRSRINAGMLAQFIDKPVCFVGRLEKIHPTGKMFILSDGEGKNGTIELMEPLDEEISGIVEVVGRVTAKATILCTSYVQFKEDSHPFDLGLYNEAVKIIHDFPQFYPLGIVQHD
UniProt P40938, sequence (P40938 whole entry, looked up): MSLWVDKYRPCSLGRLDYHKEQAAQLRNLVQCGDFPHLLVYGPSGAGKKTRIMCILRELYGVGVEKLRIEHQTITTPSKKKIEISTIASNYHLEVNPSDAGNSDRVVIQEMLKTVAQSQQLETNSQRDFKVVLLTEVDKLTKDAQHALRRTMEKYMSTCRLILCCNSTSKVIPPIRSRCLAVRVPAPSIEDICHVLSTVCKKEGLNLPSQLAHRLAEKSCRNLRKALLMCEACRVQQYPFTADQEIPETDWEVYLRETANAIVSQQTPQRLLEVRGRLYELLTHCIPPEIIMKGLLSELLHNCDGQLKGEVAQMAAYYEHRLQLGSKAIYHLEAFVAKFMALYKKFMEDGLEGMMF
UniProt Q5T8P6, sequence (Q5T8P6 whole entry, looked up): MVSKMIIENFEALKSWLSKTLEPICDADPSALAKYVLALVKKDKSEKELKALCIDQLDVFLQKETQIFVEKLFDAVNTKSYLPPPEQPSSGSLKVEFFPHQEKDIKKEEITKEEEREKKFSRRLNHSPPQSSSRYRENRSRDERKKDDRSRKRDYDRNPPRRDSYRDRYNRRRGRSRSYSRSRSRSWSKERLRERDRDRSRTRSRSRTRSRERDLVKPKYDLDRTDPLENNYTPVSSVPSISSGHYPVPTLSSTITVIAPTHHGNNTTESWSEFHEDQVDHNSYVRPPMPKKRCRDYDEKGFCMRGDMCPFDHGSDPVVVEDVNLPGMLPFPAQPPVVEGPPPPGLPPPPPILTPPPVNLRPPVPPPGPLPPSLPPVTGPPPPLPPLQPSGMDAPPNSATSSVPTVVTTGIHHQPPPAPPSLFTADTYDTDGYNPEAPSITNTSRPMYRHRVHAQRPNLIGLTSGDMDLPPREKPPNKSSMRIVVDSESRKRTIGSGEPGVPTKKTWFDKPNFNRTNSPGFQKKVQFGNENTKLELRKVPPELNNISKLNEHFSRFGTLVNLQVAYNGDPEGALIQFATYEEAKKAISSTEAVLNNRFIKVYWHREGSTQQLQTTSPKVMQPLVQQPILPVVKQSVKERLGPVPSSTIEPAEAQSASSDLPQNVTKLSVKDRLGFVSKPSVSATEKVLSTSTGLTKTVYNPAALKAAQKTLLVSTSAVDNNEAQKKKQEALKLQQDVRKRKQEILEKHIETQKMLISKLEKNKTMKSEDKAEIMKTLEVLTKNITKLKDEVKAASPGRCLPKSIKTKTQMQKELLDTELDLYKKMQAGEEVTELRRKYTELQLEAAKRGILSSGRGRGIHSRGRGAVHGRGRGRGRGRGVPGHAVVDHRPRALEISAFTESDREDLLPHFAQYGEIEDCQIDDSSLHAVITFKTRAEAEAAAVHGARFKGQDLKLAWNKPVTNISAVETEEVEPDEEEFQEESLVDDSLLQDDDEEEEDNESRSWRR
UniProt Q9HB90, sequence (Q9HB90 whole entry, looked up): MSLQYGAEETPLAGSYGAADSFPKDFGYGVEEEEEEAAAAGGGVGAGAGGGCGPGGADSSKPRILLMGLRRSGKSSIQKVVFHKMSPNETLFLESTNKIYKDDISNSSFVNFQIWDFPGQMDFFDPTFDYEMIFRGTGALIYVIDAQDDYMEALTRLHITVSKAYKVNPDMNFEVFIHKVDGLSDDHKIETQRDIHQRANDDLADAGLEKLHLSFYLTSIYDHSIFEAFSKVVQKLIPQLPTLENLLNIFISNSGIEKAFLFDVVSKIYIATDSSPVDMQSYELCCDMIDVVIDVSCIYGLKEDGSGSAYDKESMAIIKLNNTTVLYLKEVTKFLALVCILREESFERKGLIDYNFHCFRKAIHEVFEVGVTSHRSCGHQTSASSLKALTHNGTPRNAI
UniProt Q06609, sequence (Q06609 whole entry, looked up): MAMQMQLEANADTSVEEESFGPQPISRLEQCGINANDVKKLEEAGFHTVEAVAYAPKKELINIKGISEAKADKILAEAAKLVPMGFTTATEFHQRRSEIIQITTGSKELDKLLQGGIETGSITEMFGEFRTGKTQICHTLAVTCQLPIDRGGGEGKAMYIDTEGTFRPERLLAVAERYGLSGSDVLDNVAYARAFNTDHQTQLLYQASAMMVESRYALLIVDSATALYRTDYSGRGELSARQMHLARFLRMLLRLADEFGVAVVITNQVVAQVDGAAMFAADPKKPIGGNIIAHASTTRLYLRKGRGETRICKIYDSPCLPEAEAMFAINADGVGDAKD
UniProt Q96ER3, sequence (Q96ER3 whole entry, looked up): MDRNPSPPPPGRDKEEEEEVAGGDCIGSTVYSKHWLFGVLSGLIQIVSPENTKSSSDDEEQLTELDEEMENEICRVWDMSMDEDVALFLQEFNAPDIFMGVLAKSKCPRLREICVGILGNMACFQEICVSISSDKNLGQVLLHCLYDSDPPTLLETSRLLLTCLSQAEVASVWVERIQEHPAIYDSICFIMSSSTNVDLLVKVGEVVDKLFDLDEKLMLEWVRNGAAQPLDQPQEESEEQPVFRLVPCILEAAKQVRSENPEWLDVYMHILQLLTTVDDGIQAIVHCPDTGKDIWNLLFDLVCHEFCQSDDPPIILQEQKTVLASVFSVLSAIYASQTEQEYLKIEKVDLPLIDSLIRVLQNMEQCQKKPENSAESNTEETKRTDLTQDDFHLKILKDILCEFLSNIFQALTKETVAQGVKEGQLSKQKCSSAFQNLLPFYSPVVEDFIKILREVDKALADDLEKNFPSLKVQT
UniProt Q96D15, sequence (Q96D15 whole entry, looked up): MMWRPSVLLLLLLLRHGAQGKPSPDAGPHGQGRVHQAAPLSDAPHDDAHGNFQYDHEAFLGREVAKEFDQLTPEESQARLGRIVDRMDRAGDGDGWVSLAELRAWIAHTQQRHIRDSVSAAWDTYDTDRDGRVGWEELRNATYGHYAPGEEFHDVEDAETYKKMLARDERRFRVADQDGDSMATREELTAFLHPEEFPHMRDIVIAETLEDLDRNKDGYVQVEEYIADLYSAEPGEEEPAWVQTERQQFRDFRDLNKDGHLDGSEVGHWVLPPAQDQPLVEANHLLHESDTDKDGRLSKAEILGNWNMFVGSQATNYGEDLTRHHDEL
UniProt Q15436, sequence (Q15436 whole entry, looked up): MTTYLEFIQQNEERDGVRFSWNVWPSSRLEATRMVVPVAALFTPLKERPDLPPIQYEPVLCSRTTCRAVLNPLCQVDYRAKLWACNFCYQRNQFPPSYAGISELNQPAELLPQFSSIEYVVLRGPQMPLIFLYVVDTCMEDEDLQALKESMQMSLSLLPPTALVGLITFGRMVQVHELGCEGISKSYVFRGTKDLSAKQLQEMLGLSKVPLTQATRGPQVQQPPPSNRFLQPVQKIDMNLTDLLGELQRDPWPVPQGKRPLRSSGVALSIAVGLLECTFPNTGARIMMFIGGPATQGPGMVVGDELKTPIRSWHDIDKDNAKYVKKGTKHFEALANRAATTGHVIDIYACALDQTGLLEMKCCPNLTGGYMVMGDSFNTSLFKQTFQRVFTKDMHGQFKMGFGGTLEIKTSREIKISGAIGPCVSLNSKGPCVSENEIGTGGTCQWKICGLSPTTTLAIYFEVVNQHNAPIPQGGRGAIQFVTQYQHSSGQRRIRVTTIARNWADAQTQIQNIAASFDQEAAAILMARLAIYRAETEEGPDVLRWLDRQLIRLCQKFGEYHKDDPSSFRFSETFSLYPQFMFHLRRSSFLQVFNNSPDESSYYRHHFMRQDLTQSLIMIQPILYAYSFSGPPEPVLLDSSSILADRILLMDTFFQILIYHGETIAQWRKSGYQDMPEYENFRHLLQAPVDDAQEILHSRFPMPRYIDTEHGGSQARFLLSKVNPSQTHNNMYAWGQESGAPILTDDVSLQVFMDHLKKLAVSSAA
UniProt P51812, sequence (P51812 whole entry, looked up): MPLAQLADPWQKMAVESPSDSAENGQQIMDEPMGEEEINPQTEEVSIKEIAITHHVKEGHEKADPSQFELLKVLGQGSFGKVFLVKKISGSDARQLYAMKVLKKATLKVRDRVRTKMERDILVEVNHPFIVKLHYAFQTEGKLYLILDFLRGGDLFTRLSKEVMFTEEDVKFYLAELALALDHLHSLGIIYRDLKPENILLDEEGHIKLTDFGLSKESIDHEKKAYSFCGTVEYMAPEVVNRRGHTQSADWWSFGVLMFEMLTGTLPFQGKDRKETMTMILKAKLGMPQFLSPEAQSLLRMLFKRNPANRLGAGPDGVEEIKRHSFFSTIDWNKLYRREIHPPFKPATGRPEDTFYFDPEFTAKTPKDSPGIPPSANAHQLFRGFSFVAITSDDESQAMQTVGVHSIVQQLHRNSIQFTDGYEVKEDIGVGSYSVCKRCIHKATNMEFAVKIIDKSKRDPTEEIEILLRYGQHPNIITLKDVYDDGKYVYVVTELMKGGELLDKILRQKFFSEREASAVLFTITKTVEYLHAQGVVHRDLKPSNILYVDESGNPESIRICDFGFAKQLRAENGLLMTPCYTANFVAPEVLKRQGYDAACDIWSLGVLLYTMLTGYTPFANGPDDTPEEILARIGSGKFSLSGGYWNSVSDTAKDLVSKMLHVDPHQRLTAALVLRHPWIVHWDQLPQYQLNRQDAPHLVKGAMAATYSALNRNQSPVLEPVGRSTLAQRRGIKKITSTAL
UniProt Q5VZM2, sequence (Q5VZM2 whole entry, looked up): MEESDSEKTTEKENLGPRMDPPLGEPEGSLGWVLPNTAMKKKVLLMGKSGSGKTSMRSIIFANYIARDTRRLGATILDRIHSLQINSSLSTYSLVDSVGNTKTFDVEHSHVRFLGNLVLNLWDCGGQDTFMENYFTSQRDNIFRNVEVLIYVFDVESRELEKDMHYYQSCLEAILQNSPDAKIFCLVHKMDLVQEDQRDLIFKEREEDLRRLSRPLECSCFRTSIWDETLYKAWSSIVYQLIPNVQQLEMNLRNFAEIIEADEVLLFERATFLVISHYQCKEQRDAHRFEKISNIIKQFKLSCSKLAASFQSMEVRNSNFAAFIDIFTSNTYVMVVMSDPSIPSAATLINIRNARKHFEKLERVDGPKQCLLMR

Row | Target | log2 fold change (bafetinib) | log2 fold change [1] | log2 fold change (nilotinib) | log2 fold change [2] | log2 fold change (dasatinib) | log2 fold change [3] | log2 fold change [4] | log2 fold change [5] | log2 fold change (tipifarnib) | log2 fold change (mubritinib) | log2 fold change [6] | log2 fold change [7] | log2 fold change [8] | log2 fold change [9] | log2 fold change (entinostat) | log2 fold change (vorinostat) | log2 fold change (citarinostat) | log2 fold change (silmitasertib) | log2 fold change [10] | log2 fold change [11]
1 | SEC23A (UniProt Q15436) | -0.011 | 0.024 | -0.012 | 0.014 | -0.07 | -0.009 | -0.018 | -0.052 | -0.013 | -0.002 | -0.004 | 0.064 | -0.066 | -0.015 | -0.035 | -0.02 | -0.044 | 0.011 | 0.024 | -0.097
2 | RPS19 (UniProt P39019) | 0.242 | -0.026 | 0.046 | 0.181 | 0.083 | -0.021 | -0.11 | -0.068 | 0.055 | -0.037 | -0.008 | 0.075 | 0.186 | 0.079 | -0.06 | -0.007 | -0.059 | -0.014 | 0.051 | -0.107
3 | RFC3 (UniProt P40938) | -0.035 | 0.049 | -0.016 | -0.017 | -0.032 | -0.011 | 0.053 | -0.01 | -0.051 | 0.045 | -0.001 | -0.039 | -0.078 | -0.023 | -0.028 | 0.028 | 0.077 | -0.006 | -0.039 | -0.013
4 | RPS15 (UniProt P62841) | 0.087 | -0.09 | 0.033 | 0.221 | 0.133 | -0.106 | -0.194 | -0.027 | 0.082 | -0.044 | 0.005 | -0.13 | 0.135 | 0 | -0.068 | 0 | -0.034 | 0.02 | 0.036 | -0.144
5 | SCG3 (UniProt Q8WXD2) | 0.075 | -0.027 | 0.172 | -0.098 | 0.151 | -0.032 | 0.147 | -0.037 | 0.044 | -0.01 | 0.028 | -0.051 | 0.114 | 0.061 | 0.009 | 0.025 | -0.015 | -0.029 | 0.018 | -0.098
6 | RBM26 isoform 2 (UniProt Q5T8P6) | -0.003 | 0.058 | -0.088 | -0.432 | -0.176 | 0.021 | 0.12 | 0.168 | -0.033 | 0.045 | -0.001 | 0.031 | -0.135 | -0.103 | 0.141 | 0.103 | 0.193 | -0.1 | -0.05 | 0.017
7 | RHEB (UniProt Q15382) | 0.01 | 0.004 | -0.027 | 0.001 | 0.004 | 0.04 | 0.035 | 0.001 | -0.042 | 0.004 | -0.042 | -0.014 | -0.058 | -0.029 | -0.012 | 0.002 | 0.022 | -0.033 | -0.038 | -0.025
8 | SAAL1 (UniProt Q96ER3) | -0.102 | 0.047 | -0.042 | 0.161 | -0.101 | 0.246 | -0.06 | 0 | -0.053 | 0.109 | -0.091 | 0.031 | -0.207 | -0.058 | 0.04 | 0.006 | 0.011 | 0.119 | -0.04 | -0.013
9 | RAD51 (UniProt Q06609) | -0.002 | 0.021 | -0.082 | -0.006 | -0.009 | 0.04 | 0.037 | 0.003 | 0.11 | -0.017 | 0.051 | -0.019 | -0.057 | 0.031 | 0.001 | 0.047 | 0.018 | -0.003 | -0.014 | -0.012
10 | RRAGC (UniProt Q9HB90) | -0.07 | -0.054 | -0.005 | 0.022 | 0.05 | -0.021 | 0.001 | 0.05 | -0.027 | 0.031 | -0.001 | -0.091 | -0.265 (active) | -0.069 | -0.004 | -0.015 | 0.041 | 0.014 | 0.011 | -0.027
11 | RCN3 (UniProt Q96D15) | -0.015 | -0.318 (active) | 0.015 | -0.011 | 0.045 | 0.011 | 0.162 | 0.057 | -0.038 | -0.056 | -0.042 | -0.027 | 0.105 | -0.013 | -0.027 | -0.122 | -0.063 | -0.002 | -0.039 | 0.12
12 | RRAGB (UniProt Q5VZM2) | -0.079 | -0.045 | 0.031 | -0.003 | 0.041 | 0.009 | 0.06 | 0.043 | -0.025 | 0.037 | 0.112 | -0.017 | -0.317 (active) | 0.023 | 0.012 | 0.018 | -0.006 | 0.031 | 0.008 | 0.05
13 | RPS6KA3 (UniProt P51812) | -0.065 | 0.046 | 0.035 | -0.798 (active) | -0.195 | -0.019 | -0.022 | 0.031 | -0.028 | 0.02 | -0.076 | -0.177 | -0.203 | -0.029 | 0.044 | 0.048 | 0.079 | -0.038 | -0.046 | -0.241
14 | RPP25L (UniProt Q8N5L8) | 0.143 | -0.04 | 0.044 | -0.087 | 0.09 | -0.031 | -0.058 | 0.004 | 0.044 | -0.004 | 0.003 | -0.052 | -0.012 | -0.032 | -0.001 | -0.014 | -0.08 | 0.073 | 0.183 | -0.075
15 | RTF2 (UniProt Q9BY42) | -0.074 | -0.001 | -0.045 | -0.125 | -0.012 | 0.039 | -0.071 | -0.039 | -0.065 | -0.047 | -0.134 | 0.012 | 0.124 | -0.081 | -0.023 | -0.062 | 0.133 | 0.133 | -0.189 | 0.028
16 | RPA3 (UniProt P35244) | 0.023 | 0.086 | -0.034 | -0.047 | 0.016 | 0.022 | 0.105 | -0.002 | 0.014 | 0.024 | 0.044 | 0.086 | -0.021 | 0.371 (active) | 0.102 | -0.005 | 0.1 | -0.007 | -0.164 | -0.071
